# Screens (PubChem BioAssay)
# Most compounds without a hit are left out; they make up all but 10% or so of the library.
# GPT2 inhibitor = inhibitors of human GPT2 alanine aminotransferase; Q8TD30; Recombinant GPT2, coupled pyruvate oxidase/HRP Amplex Red fluorescence; Potency, µM (series often up to 57.7 µM), for the others: at the highest dose activity change, negative = inhibition, hits mostly inhibitors; hit rate 0.25% among 100,000; AID 1671188; also: % is scaled to controls: 0 for no effect and ±100 for the full control effect; nearly all actives have a fitted effect of over 60% in size
#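 Recombinant GPT2 (10ng/uL) with 250uM a-KG and 2mM L-alanine, 30 min at room temperature, in HEPES pH 7.5 buffer. Pyruvate detected by pyruvate oxidase/HRP/Amplex Red fluorescence after 30 min in the dark; AOA (50uM) as positive control.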
# HEK cytotox = kills HEK 293 cells; Potency, µM (series often up to 115 µM), without a hit: at the top dose activity change, negative = cytotoxicity, usual class: inhibitors; hit rate 6.6% among 94,000; HEK 293 viability, ATP luminescence (CellTiter-Glo), 48-72 h; AID 1345083; also: % is scaled to controls: 0 for no effect and ±100 for the full control effect; nearly all actives have a fitted effect of over 60% in size
#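 HEK 293 cells seeded at 250 cells/well were exposed to compound for 48 or 72 hr at 37 degree Celsius. Viability taken as ATP content by CellTiter-Glo luminescence.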
# NPR1 antag = blocks ANP-stimulated signaling of human Npr1 receptor; P16066; HEK293 hNpr1 GloSensor cGMP, ANP-stimulated luminescence; Potency, µM (top dose mostly 46.3 µM), for inactives: top-dose activity change, negative = inhibition, most hits filed as inhibitors; hit rate 1.6% among 76,000; calls by dose curve; also: % is scaled to controls: 0 for no effect and ±100 for the full control effect; nearly all actives have a fitted effect of over 60% in size
#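 HEK293 cells stably expressing human Npr1 and cGMP GloSensor pGS-40F, loaded 2 h with 2% GloSensor reagent, given compound 30 min at room temperature. Luminescence read before and 20 min after 0.1 nM hNppA.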
# Luciferase inh = inhibitors of firefly (Photinus pyralis) luciferase. purified P. pyralis luciferase, luminescence, biochemical. Potency, µM (top dose mostly 115 µM), most hits filed as inhibitors. hit rate 2.5% among 76,000; also: % is scaled to controls: 0 for no effect and ±100 for the full control effect; nearly all actives have a fitted effect of over 65% in size
# Target sequence (P08659 whole entry, looked up): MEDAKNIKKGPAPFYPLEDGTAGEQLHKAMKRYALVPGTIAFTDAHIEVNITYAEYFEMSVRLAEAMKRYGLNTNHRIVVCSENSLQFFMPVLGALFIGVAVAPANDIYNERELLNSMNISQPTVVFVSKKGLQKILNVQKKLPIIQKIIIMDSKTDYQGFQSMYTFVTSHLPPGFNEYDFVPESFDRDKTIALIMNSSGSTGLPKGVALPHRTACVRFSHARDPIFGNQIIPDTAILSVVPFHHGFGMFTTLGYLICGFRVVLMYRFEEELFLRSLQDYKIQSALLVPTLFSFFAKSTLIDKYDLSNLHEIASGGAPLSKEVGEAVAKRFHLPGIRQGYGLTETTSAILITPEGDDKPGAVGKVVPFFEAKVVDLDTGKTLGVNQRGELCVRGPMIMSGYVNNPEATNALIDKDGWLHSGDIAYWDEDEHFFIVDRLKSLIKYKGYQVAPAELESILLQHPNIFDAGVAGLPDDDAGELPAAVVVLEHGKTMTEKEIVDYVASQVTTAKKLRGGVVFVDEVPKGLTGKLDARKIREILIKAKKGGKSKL
#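 Cell-free enzyme assay, 10nM P. pyralis luciferase, luciferin and ATP each at 10uM. Inhibition profiled over a 6-point titration, read as luminescence.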
# 3T3 cytotox = cytotoxic compounds in NIH 3T3 cells; NIH 3T3 viability, CellTiter-Glo ATP luminescence, 48-72 h; Potency, µM (top dose mostly 96.7 µM), inactives show at the top dose activity change, negative = cytotoxicity, usual class: inhibitors; hit rate 4.3% among 94,000; AID 1345082; also: % is scaled to controls: 0 for no effect and ±100 for the full control effect; nearly all actives have a fitted effect of over 55% in size
#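 NIH 3T3 cells at 400 cells/well received 23 nL of compound by pintool and were incubated 48 or 72 h at 37 °C. Viability was read as ATP-coupled CellTiter-Glo luminescence.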
# Npr1 antag conf = hNpr1 antagonism, confirmation assay; Potency, µM (top dose mostly 57.6 µM), for inactives: top-dose activity change, negative = inhibition, most hits filed as inhibitors; HEK293 hNpr1 cGMP GloSensor luminescence, ANP-stimulated; hit rate 76% among 1,400; shares compounds with NPR1 antag; calls by dose curve; also: nearly all actives have a fitted effect of over 70% in size
# NPR2 antag = antagonizes human Npr2, subtype selectivity check. shares compounds with NPR1 antag. HEK293 hNpr2 GloSensor cGMP luminescence, CNP-stimulated. Potency, µM (titrated, usually from 57.6 µM), inactives show top-dose activity change, negative = inhibition, most hits filed as inhibitors. hit rate 67% among 1,400. AID 1347046; calls by dose curve; also: nearly all actives have a fitted effect of over 70% in size
# FLuc counter = inhibits firefly luciferase, false Npr1 antagonist flag; hit rate 0.7% among 1,400; Potency, µM (top dose mostly 57.6 µM), inactives show top-dose activity change, negative = inhibition, most hits filed as inhibitors; purified FLuc enzyme, luminescence, Km substrate; shares compounds with NPR1 antag; AID 1347047; also: 0% is about no effect
# GloSensor ctrl = control cell line activity, Npr1 antagonist counter-screen. HEK293 GloSensor cGMP, SNP-stimulated, luminescence. Potency, µM (top dose mostly 57.6 µM), for inactives: at the top dose activity change, negative = inhibition, usual class: inhibitors. shares compounds with NPR1 antag. hit rate 69% among 1,400; calls by dose curve; also: % is scaled to controls: 0 for no effect and ±100 for the full control effect; nearly all actives have a fitted effect of over 70% in size
# Numbers without * were called inactive; i = inactive; ? = inconclusive; nt = no result given; [ ] = dose if it differs, or a comment. Unless noted, calls follow the shape of the dose curve; as a rule, active = well fitted curve in the direction sought with a large enough effect; inconclusive = small, poorly fitted or top-dose-only effect, or another doubt; inactive = no such curve, though single readings can be large; an effect the other way counts as inactive or inconclusive. Potency is read from the fitted curve at half-maximal effect.
SMILES,GPT2 inhibitor,HEK cytotox,NPR1 antag,Luciferase inh,3T3 cytotox,Npr1 antag conf,NPR2 antag,FLuc counter,GloSensor ctrl
COc1ccc(C(=O)N2CCCN(c3cc(-c4ccccc4)[nH]n3)CC2)c(C)c1,-25%,?,11µM*,i,?,17µM*,19µM*,1%,17µM*
CC(C)c1cccc(NC(=O)C2CCN(C(=O)c3ncn4c3COC(c3ccc(F)cc3)C4)CC2)c1 (centres undefined),-7%,?,11µM*,i,-16%,?,?,-3%,?
O=C(CN1C(=O)NC(c2ccc(Cl)cc2)C2=C1COC2=O)Nc1cccc(C(F)(F)F)c1 (centres undefined),i,?,?,i,?,?,?,-19%,?
CCCN1CCCC12Cc1ccccc1CN(C(C)=O)C2 (centres undefined),1%[88.5 µM],?,nt,nt,?,nt,nt,nt,nt
Cc1noc(-c2ccc(OC3CN(C(=O)NCc4ccc(F)cc4)C3)cc2)n1,i,?,13µM*,i,?,27µM*,?,-1%,24µM*
O=C(CCc1nc2ccccc2s1)N1CCC(c2noc(-c3cnccn3)n2)C1 (centres undefined),i,-18%,3%,i,-13%,nt,nt,nt,nt
CC1(Cc2ccc3c(c2)OCO3)CCCN(C(=O)N2CCOCC2)C1 (centres undefined),-2%,-29%,-7%,i,-17%,nt,nt,nt,nt
CCc1cccc(NC(=O)Cn2c(N(C)Cc3ccccc3)nc(C)cc2=O)c1,-5%,?,8.9µM*,i,?,11µM*,12µM*,0%,9.7µM*
O=C1Nc2ccccc2CN(CC2CCCCC2)C12CCNC2 (centres undefined),-1%,89µM*,nt,nt,22µM*,?,14µM*,4%,-7%
Cc1noc2c(-c3cn[nH]c3)cc(-c3cccc(C(F)(F)F)c3)nc12,2%[88.5 µM],35µM*,?,i,25µM*,?,-29%[86.2 µM],-8%[86.2 µM],-16%[86.2 µM]
CC(=O)Nc1ccc(CN2CCC3(CC(Cc4ccccc4)=NO3)C2)cc1 (centres undefined),-6%,?,-3%,i,-26%,nt,nt,nt,nt
O=C(NCC1CCCCC1)c1cn2cc(-c3cccc(C(F)(F)F)c3)sc2n1,4%,-3%,nt,nt,?,nt,nt,nt,nt
CCNC[C@H]1O[C@H](Cc2cc(-c3ccc(F)cc3)on2)CC[C@@H]1O,-2%[88.5 µM],?,?,?,?,?,-21%[86.2 µM],-26%[86.2 µM],?
COc1ccc(NC(=O)c2ccc3c(c2)NC(C)(COc2ccccc2)CO3)cn1 (centres undefined),-17%[88.5 µM],?,?,i,?,nt,nt,nt,nt
Cc1ccc(NC(=O)c2ccc3nc(-c4ccncc4)oc3c2)cc1,i,-10%[172 µM],nt,nt,-16%[138 µM],nt,nt,nt,nt
O=C(c1cccc(Br)c1)N1CCN(c2cc(-c3ccc(Cl)cc3)[nH]n2)CC1,i,40µM*,?,i,32µM*,24µM*,?,-1%,?
Cc1ccc(C(=O)N2CCC3(CC2)CC(=O)Nc2ccccc2O3)cc1,-3%,?,nt,nt,-18%,24µM*,24µM*,1%,15µM*
O=C(CCN1CCCCO1)N1CCOC(CC2CCCCC2)C1 (centres undefined),-14%,-10%,0%,i,-21%,nt,nt,nt,nt
COc1ccc(NC(=O)N2CCCC(c3noc(COc4ccccc4)n3)C2)c(C)c1 (centres undefined),?,?,?,i,-52%,24µM*,?,0%,22µM*
O=C(c1ccc(F)cc1Cl)N1CCC(n2cc(-c3nc(C4CC4)no3)nn2)C1 (centres undefined),i,?,16µM*,i,?,27µM*,?,-1%,?
COc1ccc(C(=O)N2CCC3(CC2)NC(=O)N(Cc2ccc(F)cc2)C3=O)cc1F,-16%,?,13µM*,i,?,19µM*,22µM*,3%,22µM*
COc1ccc(CCNC(=O)CC(c2cccc(F)c2)c2cn(C)c3ccccc23)cc1OC (centres undefined),-22%,20µM*,18µM*,i,22µM*,24µM*,27µM*,4%,27µM*
COc1ccccc1NC(=O)Cn1c(N2CCc3ccccc3C2)nc(C)cc1=O,i,?,-23%,i,?,-23%,-14%,-3%,-10%
Cc1noc(C)c1-c1cc2cc(CN(C)C)oc2c(NCc2ccccc2)n1,1%[88.5 µM],?,2%[70.6 µM],i,?,nt,nt,nt,nt
CC(C)NC(=O)c1cnc2n[nH]c(-c3ccccc3)c2n1,3%[88.5 µM],?,-2%[70.6 µM],i,-28%[174 µM],nt,nt,nt,nt
COc1ccc(NC(=O)N2c3ccccc3CC2c2nc(C3CC3)no2)c(OC)c1 (centres undefined),i,?,1%,i,-28%,nt,nt,nt,nt
COc1ccc(S(=O)(=O)NC[C@H]2COCc3nc4cc(C)ccc4n32)cc1,i,?,16µM*,i,?,31µM*,31µM*,3%[86.2 µM],22µM*
COc1ccc(NC(=O)Cc2c[nH]c3ncc(-c4ccccc4C)cc23)cc1,-8%[88.5 µM],79µM*,35µM*,i,?,25µM*,18µM*,-8%[86.2 µM],31µM*
O=C(COc1ccccc1)N[C@H]1CO[C@H]2[C@@H]1OC[C@@H]2n1nnnc1Oc1ccc2c(c1)OCO2,i,-15%,-6%,i,-22%,nt,nt,nt,nt
Cc1ccc(-c2ccc(C=O)cc2)c(C)c1,-17%[88.5 µM],-6%[230 µM],nt,nt,-3%[174 µM],nt,nt,nt,nt
